Experimental data: PubChem BioAssay AID449764 (Southern Research Specialized Biocontainment Screening …, 2010)
Among all 2,300 compounds or so, about 1,700 (74%) were called active. The set was probably picked from earlier hits. Some of the results follow. Measured potencies and affinities stand elsewhere. Unmarked numbers belong to inactive results. How the calls were made is not given here.

experiment: Mycobacterium tuberculosis H37Rv growth inhibition, no glycerol, confirmatory dose response (AID 449764); details: series mostly up to 100 µM; inhibition: at the top concentration;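 further: growth read after 7 days of incubation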

SMILES	inhibition
Cc1ccc2[nH]c3c(c2c1)CN(C(=O)CN1CCN(c2ccccn2)CC1)CC3	10.3%
COc1cc(CNC(=O)CCCCCCC(C)C)ccc1O	22.9%
CCCCNC(=O)Nc1nnc(-c2ccc(OCC)cc2)o1	4.04%
CN(C)C=Nc1ccc2nn(-c3ccccc3)nc2c1	-12.8%
O=C(Nc1ccc(Cl)cc1)N(Cc1nc2ccccc2c(=O)[nH]1)Cc1cccs1	-0.82%
CCOc1ccc(N/C(C)=C/C(=O)c2ccc3c(c2)OCCO3)cc1	-1.38%
Cc1[nH]nc(SCC(=O)NCc2ccccc2)c1[N+](=O)[O-]	3.69%
CCC(C)n1c(NC(=O)c2ccccc2)c(C#N)c2nc3ccccc3nc21 (stereo not given)	8.82%
COc1ccc(-c2oc3ccc(-c4ccc(OC)nc4)cc3c2C#CC2(O)CCCCC2)cc1	7.76%
Cc1cc(=O)oc2cc(OC(=O)C3CCN(C(=O)c4ccc(F)cc4)CC3)ccc12	-1.62%
CC12CN3CCN(CC(C3)/C1=N\NC(=O)Nc1cccc(Cl)c1)C2	5.72%
Cc1ccccc1-c1nc(CN2CCC(C(=O)NCCC3=CCCCC3)CC2)c(C)o1	4.01%
Cc1ccc2nc(SCC(=O)Nc3ccc4c(c3)CCC4)[nH]c2c1	5.82%
CCCc1cc2c(cc1NC(=O)c1ccccc1Cl)OCO2	7.35%
Cc1sc2nc3c4ccccc4c(NCc4ccco4)nn3c(=O)c2c1C	-4.52%
Cc1ccc(C2CN(C)C3(C(=O)Nc4ccccc43)C23COc2ccccc2C3=O)cc1 (stereo not given)	-10.1%
CCOc1ccc(N=c2scc(-c3ccccc3)n2CCO)cc1	-0.96%
CC1(C)OC(=O)C(=NNc2ccc(Cl)cc2)C(=O)O1	9.09%
Cc1cccc(CSc2nc3c(c(-c4cccs4)c2C#N)CN(C)CC3)c1	5.32%
CC1(C)CC(=O)c2c(O)cc(OCc3ccc(Br)cc3)cc2O1	27.8%
O=C(CNC(=O)c1ccc(Cl)cc1)c1ccc(Cl)cc1	4.82%
COC(=O)C(Cc1ccc(OC(=O)c2ccc(C(F)(F)F)cc2)cc1)N1Cc2ccccc2C1=O (stereo not given)	5.41%
Cc1ccsc1/C=N/Nc1ccc(F)cc1F	-13.4%
CCOC(=O)c1ccc(N=Cc2nc3ccccc3n2C)cc1	-0.5%

SMILES	inhibition
CC1(C)CC(=O)c2cc(C(=O)NNc3ccccc3)c(=O)n(-c3ccccc3)c2C1	1.32%
Cn1cnnc1SCc1ccc(-c2ccc(Br)cc2)o1	3.16%
O=C(Nc1ccc(CN2CCOCC2)cc1)c1ccc(-c2cc(Cl)ccc2Cl)o1	13.3%
CCOC(=O)c1ccc(N=C2S/C(=C\c3cc(C)n(-c4cccnc4)c3C)C(=O)N2C)cc1	-1.19%
C(=C\c1ccccc1)/C=N/Nc1nc2ccccc2s1	16.2%
O=C(COC(=O)C1CC2CCCC(C1)C2=O)NNC(=O)c1ccccc1F (stereo not given)	6.77%
CC1(c2ccc(Cl)c(Cl)c2)NC(=S)N2C1NC(=S)N2c1ccccc1 (stereo not given)	8.16%
CC(=O)Oc1c(C)cc(Cl)cc1C(=O)Nc1ccc([N+](=O)[O-])cc1Cl	-3.94%
CCCc1nc2oc(C(=O)OCC)c(N)c2c2c1COC(C)(C)C2	9.84%
O=C1c2ccccc2C(=O)N1Nc1ccccc1	-0.14%
CCc1noc(C)c1C(=O)Nc1nc(-c2ccc(F)cc2)c(C)s1	-3.73%
COc1ccc(-c2nc(NC(=O)c3[nH]c(C)c(C(C)=O)c3C)sc2C)cc1	0.11%
CCCCOP(=O)(OCCCC)C(Nc1ccc(C(=O)OCC)cc1)c1ccncc1 (stereo not given)	7.49%
CCOC(=O)c1ccc(Nc2cc3ccccc3c(=O)[nH]2)cc1	5.75%
Cc1ccc(C)c2nc(N3CCCC3)c(C#N)cc12	1.81%
N=c1c(C(=O)NC2CCCCC2)cc2c(=O)n3ccccc3nc2n1Cc1ccc(F)cc1	-0.07%
Cc1ccc(S(=O)(=O)CNC(=S)c2ccc3ccccc3c2)cc1	12.2%
O=C(NC1CCCCCC1)c1ccccc1-c1ccccc1	2.75%
CCOC(=O)N1CCN(C(=O)COC(=O)C2CCN(S(=O)(=O)c3c(Cl)cccc3Cl)CC2)CC1	-0.31%
CCOc1ccccc1NC(=O)C12CC3CC(C1)CC(c1ccc(C)cc1)(C3)C2	3.63%
COC(=O)CNC(=O)CSc1nc2sc(-c3ccccc3)cc2c(=O)n1-c1ccccc1	9.12%
CCOc1ccc(-c2nn3c(-c4ccccc4)nnc3s2)cc1	-10.9%
Cc1ccccc1-c1nc2cc(N)ccc2o1	-20%
CCCCCCCCCCCCCCCC(=O)NCCO	-3.35%

SMILES	inhibition
CCCCCCCCCCNC(=O)C(=O)Nc1ccccn1	-1.26%
O=C(/C=C/c1ccco1)Nc1cccc(-c2nc3ccccc3[nH]2)c1	13.6%
COc1ccc(OC(=O)c2cc3cc(Cl)ccc3oc2=O)cc1	-0.49%
N/C(Cc1ccc([N+](=O)[O-])cc1)=N\OC(=O)c1ccc2ccccc2c1	-1.93%
Cc1cccc(C)c1OCC(=O)Nc1cccc(-c2nnc(-c3ccccc3)o2)c1	9.51%
O=C(Nc1nc2c(s1)CCCC2)c1cc(-c2ccc3c(c2)OCO3)nc2ccccc12	0.44%
Cc1cc(N2CCN(C(=O)Nc3ccccc3C#N)CC2)c2ccccc2n1	5.5%
COc1ccc(N=N/C(=C\O)C(=O)c2cccs2)cc1	-1.6%
Cc1ccc(C(=O)O/N=C(\N)c2ccc(Br)cc2)cc1C	4.69%
CCOCCCNS(=O)(=O)c1ccc(NC(=O)N2c3ccccc3Sc3ccccc32)cc1	-3.66%
COc1ccc(N=Cc2c(OC)ccc3ccccc23)cc1	-15.2%
COc1ccc(N=Cc2c(O)cc(C)oc2=O)cc1	-5.32%
CCOc1ccc(NC(=O)N(C2CCCCC2)C(C)c2ccncc2)cc1 (stereo not given)	-3.13%
CCOc1ccc(N=C(NC#N)SCC(=O)NC2CC2)cc1	3.09%
CCOc1ccc(N=CC2=C(O)CC(c3ccco3)CC2=O)cc1 (stereo not given)	-4.94%
C=CCN1CC[C@]23c4c5ccc(O)c4O[C@H]2/C(=N/NC(=O)c2ccccc2)CC[C@@]3(O)[C@H]1C5	-1.3%
COc1ccc(N=Cc2c[nH][nH]c2=O)cc1	1.31%
Cn1c(N)c(C(=O)COC(=O)c2ccc([N+](=O)[O-])o2)c(=O)n(C)c1=O	-10.6%
O=C(c1n[nH]c(=O)c2ccccc12)N1CCN(C2c3ccccc3-c3ccccc32)CC1	4.65%
COCCN=C1Sc2nc3ccc(C)cc3cc2CN1Cc1ccco1	8.95%
C#CCCc1cscc1/C=[N+](\[O-])c1ccc(C(=O)OCC)cc1	-6.58%
O=C(O)c1ccccc1C(=O)NNc1ccc(Cl)cc1Cl	0.63%
